# Experimental data reported in PubChem BioAssay (NCATS).
# Where “and” joins values, the source holds several entries; their conditions need not be identical. Identical values can stand only once. Records with an inconclusive call do not appear. Unmarked numbers belong to inactive results. Calls follow the shape of the dose curve; as a rule, active = well fitted activation curve with a large enough effect; inconclusive = small, poorly fitted or top-dose-only effect; inactive = no such curve, though single readings can be large or run the other way.
# Target: Cellular tumor antigen p53 (Homo sapiens) (UniProt P04637)
# Assay: Primary qHTS for small molecule compounds that upregulate eGFP-tagged delta133p53alpha (in N-terminal) cells. (AID 2060322);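 also: cells pre-induced with doxycycline then dosed without doxycycline; series mostly up to about 56 µM; 0% = DMSO vehicle and 100% = reference activator; nearly all actives have a fitted effect of over 75% in size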
# Settings: NCI-H358 eGFP-delta133p53alpha fluorescence, 24 h; activation: stronger effect = higher value
# How it was run: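 NCI-H358 cells pre-induced 24 h with 10 ng/ml doxycycline for eGFP-delta133p53alpha, plated dox-free and exposed 24 h at 37C to titrated compounds. Fixed, Hoechst-stained; gated GFP peak intensity by laser scanning cytometry, normalized to DMSO (0%) and 57.5 uM 5-azacytidine (100%).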
# Cellular tumor antigen p53 (Homo sapiens), sequence (P04637 whole entry, looked up): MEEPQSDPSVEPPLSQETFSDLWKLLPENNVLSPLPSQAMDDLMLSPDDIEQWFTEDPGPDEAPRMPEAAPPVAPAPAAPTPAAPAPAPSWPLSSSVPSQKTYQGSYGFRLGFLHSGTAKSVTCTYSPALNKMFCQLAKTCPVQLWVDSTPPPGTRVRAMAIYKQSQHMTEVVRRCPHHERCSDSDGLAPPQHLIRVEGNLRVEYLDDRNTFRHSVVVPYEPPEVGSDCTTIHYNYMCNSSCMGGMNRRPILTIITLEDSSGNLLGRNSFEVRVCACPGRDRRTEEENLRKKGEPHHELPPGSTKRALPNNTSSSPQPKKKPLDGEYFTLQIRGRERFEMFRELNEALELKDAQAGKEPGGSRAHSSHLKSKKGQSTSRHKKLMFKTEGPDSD
row,SMILES,activation
1,CCCCCCOC(=O)N=C(N)c1ccc(NCc2nc3cc(C(=O)N(CCC(=O)OCC)c4ccccn4)ccc3n2C)cc1,20.7%
2,O=P(O)(O)OCC(O)CO (stereo not given),-9.21%
3,O=C(O)COC(=O)Cc1ccccc1Nc1c(Cl)cccc1Cl,5.08%
4,CC1(C)[C@H](O[C@H]2O[C@H](C(=O)O)[C@@H](O)[C@H](O)[C@H]2O[C@@H]2O[C@H](C(=O)O)[C@@H](O)[C@H](O)[C@H]2O)CC[C@@]2(C)[C@H]1CC[C@]1(C)[C@H]2C(=O)C=C2[C@H]3C[C@@](C)(C(=O)O)CC[C@]3(C)CC[C@]21C,-5.71%
5,COc1cc(N)c(Cl)cc1C(=O)NC1CCN(CCCOc2ccc(F)cc2)CC1OC (stereo not given),13%
6,NC(=O)C1(N2CCCCC2)CCN(CCCC(=O)c2ccc(F)cc2)CC1,14.2%
7,CCNC(=O)/C=C/c1cccc(Br)c1,-10.9%
8,COc1ccc(-c2cc(=S)ss2)cc1,-4.18%
9,CCCCCCn1c(=O)c2c(ncn2C)n(C)c1=O,-5.08%
10,N/C(=N\N=C\c1ccc(Cl)cc1)N/N=C/c1ccc(Cl)cc1,0%
11,CCN(CC)CCOC(=O)C(c1ccccc1)C1CCCCC1 (stereo not given),14.2%
12,Cc1cc(O)c(C(C)C)cc1Cl,-0.565%
13,CN(C)CCN(Cc1ccc(Cl)cc1)c1ccccn1,1.96%
14,CC(=O)Oc1cccc(O)c1,18.6%
15,N[C@@H](C(=O)N[C@@H]1C(=O)N2C(C(=O)O)=C(Cl)CS[C@H]12)c1ccccc1,-19.2% and 26.9%
16,NC(=O)CC[C@@H]1NC(=O)[C@H](Cc2ccccc2)NC(=O)[C@H](Cc2ccc(O)cc2)NC(=O)CCSSC[C@@H](C(=O)N2CCC[C@H]2C(=O)N[C@@H](CCCN=C(N)N)C(=O)NCC(N)=O)NC(=O)[C@H](CC(N)=O)NC1=O,-3.35%
17,O=C(C=Cc1ccc(CN(CCO)CCc2c[nH]c3ccccc23)cc1)NO,23.4%
18,COc1ccc(C(Cl)=C(c2ccc(OC)cc2)c2ccc(OC)cc2)cc1,-1.67%
19,CC(C)Cc1ccc(CC(=O)O)cc1,-36.8%
20,COc1ccc(CCC(=O)c2c(O)cc(O[C@@H]3O[C@H](CO)[C@@H](O)[C@H](O)[C@@H]3O[C@@H]3O[C@@H](C)[C@H](O)[C@@H](O)[C@@H]3O)cc2O)cc1O,22.6%
21,O=C(OCc1ccccc1)c1ccc(O)cc1,-15.3%
22,CN(C)CCC[C@@]1(c2ccc(F)cc2)OCc2cc(C#N)ccc21,15.3%
23,O=C1NC(=O)C(=Cc2ccc3nccnc3c2)S1,-3.42%
24,Cc1c[nH]c2ccccc12,17.6%
25,CN(C)CCOC(c1ccc(Cl)cc1)c1ccccn1 (stereo not given),15.3%
